High-throughput results deposited in PubChem by National Center for Advancing Translational Sciences (NCATS).
Gal4-VP16 FLuc = VP16 counterscreen qHTS for inhibitors of ROR gamma transcriptional activity; hit rate 3.5% among 310,000; Drosophila S2 Gal4-VP16 UAS-luciferase, luminescence, 20 h; AID 2546, 2010; Potency, µM (top dose mostly 53.6 µM), for the others: top-dose activity, negative = inhibition, most hits filed as inhibitors;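 also: Gal4-VP16 expression switched on by copper sulfate through the metallothionein promoter; % is scaled to controls: 0 for no effect and ±100 for the full control effect; nearly all actives have a fitted effect of over 50% in size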
SW480 rerep = A quantitative high throughput screen for small molecules that induce DNA re-replication in SW480 colon adenocarcinoma cells. AID 624297, 2012. Potency, µM (titrated, usually from 46.1 µM), without a hit: at the top dose re-replication activation, most hits filed as activators. hit rate 1.8% among 340,000. SW480 DNA re-replication, Hoechst DNA content imaging, 48 h; also: % of control where 0% means no effect; nearly all actives have a fitted effect of over 55% in size
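Quantitative HTS format with DMSO vehicle controls; 48 hr drug incubation at 37 C, then 40 min Hoechst staining and scanning imager measurement at 405 nm excitation.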
RORg inh = qHTS for inhibitors of ROR gamma transcriptional activity. Potency, µM (top dose mostly 53.6 µM), inactives show at the highest dose activity change, negative = inhibition, usual class: inhibitors. Drosophila S2 Gal4-RORgamma UAS-luciferase reporter, 20 h. hit rate 5.4% among 310,000. Nuclear receptor ROR-gamma (Mus musculus), P51450. AID 2551, 2010; also: % is scaled to controls: 0 for no effect and ±100 for the full control effect; nearly all actives have a fitted effect of over 60% in size
Target sequence (P51450 whole entry, looked up, the tested form may be a part): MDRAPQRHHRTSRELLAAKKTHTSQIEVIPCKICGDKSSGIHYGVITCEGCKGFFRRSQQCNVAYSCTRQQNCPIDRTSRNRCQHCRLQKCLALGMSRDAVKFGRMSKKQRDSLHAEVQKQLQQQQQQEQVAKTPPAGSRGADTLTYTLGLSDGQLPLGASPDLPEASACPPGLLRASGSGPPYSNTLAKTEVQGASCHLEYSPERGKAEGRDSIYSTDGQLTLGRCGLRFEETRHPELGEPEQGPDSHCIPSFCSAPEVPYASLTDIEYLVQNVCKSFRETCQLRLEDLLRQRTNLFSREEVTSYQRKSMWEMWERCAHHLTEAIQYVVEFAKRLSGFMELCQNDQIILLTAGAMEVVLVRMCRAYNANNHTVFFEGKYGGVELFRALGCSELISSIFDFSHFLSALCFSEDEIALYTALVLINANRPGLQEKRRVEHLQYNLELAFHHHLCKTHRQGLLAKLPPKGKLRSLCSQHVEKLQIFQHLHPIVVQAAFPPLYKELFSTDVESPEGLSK
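Schneider cells (Drosophila), stable Gal4 DBD–ROR gamma + UAS-luc; 1 hr cmpd preincubation; Cu2+ induction 700 uM final; 20 hr ambient; luminescence.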
ELG1 repair inh = qHTS screen for small molecules that inhibit ELG1-dependent DNA repair in human embryonic kidney (HEK293T) cells expressing luciferase-tagged ELG1; HEK293T ELG1-luciferase reporter, luminescence, 16 h; DNA damage induced by 5-fluorouridine; Potency, µM (doses to about 46.1 µM), for the others: at the top dose activity change, negative = inhibition, usual class: inhibitors; hit rate 2.3% among 330,000; also: % is scaled to controls: 0 for no effect and ±100 for the full control effect; nearly all actives have a fitted effect of over 55% in size
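In this reporter screen, reduction of luminescence relative to DMSO vehicle indicated activity. Compounds and 5-fluorouridine were added together to 2,000 cells per well, incubated for 16 hr at 37 °C, then developed with ONE-Glo.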
MCF10A rereplic = A quantitative high throughput screen for small molecules that induce DNA re-replication in MCF 10a normal breast cells. hit rate 2.9% among 350,000. MCF 10A DNA re-replication, Hoechst nuclear intensity, 48 h. Potency, µM (series often up to 46.1 µM), for the others: top-dose activity, positive = re-replication, hits mostly activators; also: % of control where 0% means no effect; nearly all actives have a fitted effect of over 50% in size
Starred values were filed as active, the others as inactive; ? = inconclusive; nt = no result given; [ ] = remark or other dose. A selection: hits, their analogues and other compounds. The true share with any hit is near 10%. Calls follow the shape of the dose curve; as a rule, active = well fitted curve in the direction sought with a large enough effect; inconclusive = small, poorly fitted or top-dose-only effect, or another doubt; inactive = no such curve, though single readings can be large; an effect the other way counts as inactive or inconclusive. Potency is read from the fitted curve at half-maximal effect.

SMILES	Gal4-VP16 FLuc	SW480 rerep	RORg inh	ELG1 repair inh	MCF10A rereplic
Cc1cccc(NC(=O)Cn2nnc3ccccc32)c1	13.5%	-4.0%	12.3%	?	-8.5%
C=C(C)C1(O)OC(=O)C=C1OC (stereo unspecified)	11.2µM*	?	12.6µM*	6.8%	?
COc1ccc(C(=O)NNC(=O)c2cccs2)cc1S(=O)(=O)N1CCOCC1	nt	-13.1%	nt	?	11.8%
Cc1ccc(C)c(-c2cc(C(=O)Nc3sc(C)c(C)c3C(N)=O)c3ccccc3n2)c1	-4.3%	22.1%	15.9%	18.4µM*	?
C=C1C(=O)[C@]23[C@H](O)[C@H]1CC[C@H]2[C@@]12COC3(O)[C@H](O)[C@@H]1C(C)(C)CC[C@@H]2O	3.55µM*	nt	3.16µM*	nt	nt
CCOC(=O)[C@H]1[C@H]2COc3ccc(Br)cc3[C@@H]2N2C(=O)CN(Cc3ccco3)C(=O)[C@@]12C	nt	2.1%	nt	-16.3%	-5.6%
Cc1c(C(=O)c2ccc([N+](=O)[O-])cc2)c(=O)n(C)c(=O)n1C	-4.4%	-17.9%	0.5%	7.6%	0.9%
O=C(CN(Cc1ccc(F)cc1)C(=O)CCC(=O)Nc1ccccn1)NCc1ccc(F)cc1	5.3%	-14.8%	16.5%	-6.3%	-3.5%
CC(C)Nc1nc(Oc2ccc(Cl)cc2)cc(C(F)(F)F)n1	-22.4%	8.5%	41.2%	0.0%	23.1µM*
Cc1cc2occ(CC(=O)NC3=NCCS3)c2cc1C(C)C	12.6µM*	-8.2%	-137.2%	0.4%	?
CCCOc1ccc(C(=O)NC(=S)N2CCN(c3cc4c(cc3F)c(=O)c(C(=O)O)cn4CC)CC2)cc1	-16.5%	21.0%	1.78µM*	0.4%	-1.6%
CC(C)(C)C1CCC(=NNC(=S)NCc2ccccc2)CC1 (stereo unspecified)	?	?	10µM*	1.0%	12.5%
Cc1cc(-c2n[nH]c(=S)n2Cc2ccco2)nn1C	-26.3%	2.3%	?	12.1%	5.2%
O=C1CCCC2=C1Sc1ccccc1N2	2.2%	?	-0.2%	?	-16.3%
O=C(COc1nsnc1N1CCOCC1)N/N=C/c1ccccc1O	3.16µM*	18.4µM*	0.708µM*	?	?
COc1cccc(CN(C)CC(O)COc2cc(Cl)ccc2Cl)c1 (stereo unspecified)	-1.3%	1.1%	-9.6%	-2.2%	-11.1%
Cc1c(NC(=S)N/N=C/c2ccc(N(C)C)cc2)c(=O)n(-c2ccccc2)n1C	?	0.1%	17.8µM*	2.1%	-3.1%
CC(C)CC(=O)NC(=S)Nc1ccc(NC(=O)c2ccco2)cc1	-15.3%	?	12.6µM*	-24.2%	8.6%
c1ccc2oc(C3=NNC(=NC4CC4)SC3)cc2c1	11.2µM*	?	3.55µM*	?	11.6µM*
COc1ccc(OC)c(C2CC(=O)N3CN(c4ccccc4)CSC3=C2C#N)c1 (stereo unspecified)	12.6%	-17.5%	11.2µM*	14.7%	8.2%
CN(C)c1ccc(NS(=O)(=O)c2cc(Cl)ccc2Cl)cc1	7.3%	?	37.1%	18.0%	?
COc1ccnc(N=CNOCc2cccc(C(F)(F)F)c2)c1C#N	-4.4%	?	22.1%	-3.8%	-4.1%
COc1ccc2oc(=O)c(C(=O)NCC3CCCO3)cc2c1 (stereo unspecified)	-7.5%	-1.9%	34.7%	?	-5.8%
CCOC(=O)C1=C(C)N=C2SCCC(=O)N2C1c1ccc(C(=O)OC)cc1 (stereo unspecified)	9.4%	-0.1%	-7.0%	15.9%	-11.8%
CNS(=O)(=O)c1cccc(C(=O)NCC(c2cccs2)N2CCOCC2)c1 (stereo unspecified)	nt	-61.6%	nt	0.3%	15.9%
SMILES	Gal4-VP16 FLuc	SW480 rerep	RORg inh	ELG1 repair inh	MCF10A rereplic
CC(=O)N1CCC2(CC1)C/C(=N\NC(=S)Nc1ccccc1C)c1cc(O)ccc1O2	?	-4.4%	?	?	-5.9%
O=C(/C=C/c1ccc([N+](=O)[O-])s1)N1CCCC1	12.6µM*	11.6µM*	6.31µM*	14.6µM*	-0.8%
O=C(COc1ccc2c3c(c(=O)oc2c1)CCCC3)N1CCN(c2ccccc2)CC1	20.6%	-9.9%	4.7%	9.1%	-12.0%
O=C(c1ccco1)N1CCN(c2c(-c3ccccc3)c3cc(Cl)ccc3[nH]c2=O)CC1	?	-1.6%	2µM*	?	14.2%
COc1cccc(CN2CCN(Cc3ccco3)CC2)c1	1.4%	-9.5%	-2.8%	?	-2.4%
COc1ccc(/C=C/C(=O)NC(=S)N2CCN(c3ccccn3)CC2)cc1	12.6µM*	6.5%	2.51µM*	?	-3.1%
COc1ccc(/C=C/C(=O)c2ccc(NC(=O)c3cccs3)cc2)cc1OC	-20.1%	?	2.51µM*	?	9.2µM*
COc1cccc(NC2=C(Cl)C(=O)OC2OC(=O)c2ccco2)c1 (stereo unspecified)	-7.6%	?	?	15.7%	14.1µM*
O=C(NC(=S)Nc1ccc2oc(=O)ccc2c1)c1cccc(Cl)c1	-10.2%	4.2%	2.82µM*	10.3%	-0.7%
CCOc1ccc(Cc2c(Cl)nc(SC)nc2N(C)C)cc1	?	?	18.1%	-22.7%	9.2µM*
CC(=O)C(Cc1ccccc1)NC(=O)CCl (stereo unspecified)	-18.5%	0.6%	0.1%	-7.4%	13.4%
O=[N+]([O-])c1ccc(CN2CCCCCC2)cc1	-1.6%	-7.6%	-42.2%	-2.0%	7.0%
Cc1nnc(N/N=C/c2cc([N+](=O)[O-])c(N3CCC(C)CC3)cc2N2CCC(C)CC2)n1N	?	?	15.8µM*	?	?
Cc1ccc(S(=O)(=O)Nc2ccc3nc(C)sc3c2)cc1	?	-1.7%	?	-2.7%	-3.3%
CNC(=S)NNc1nncc2ccccc12	4.47µM*	12.4%	5.01µM*	-1.3%	3.6%
O=S(=O)(Cc1cc(Sc2ccc(Cl)cc2)nc(-c2ccccc2)n1)c1ccccc1	4.1%	-2.6%	3.0%	-0.9%	-3.7%
COc1cc(NC(=S)Nc2ccccn2)cc(OC)c1OC	22.4µM*	-15.5%	3.55µM*	-6.8%	?
COC(=O)C1CCN(C(=O)CC(NC(=O)C(F)(F)F)c2cccs2)CC1 (stereo unspecified)	-1.3%	-2.8%	9.4%	-8.4%	?
Cc1cccc(N=c2oc3cc(O)ccc3cc2C(N)=O)c1	14.1µM*	?	11.2µM*	4.61µM*	?
CCOC(=O)CN1NC2(CCCCCC2)NC1=S	-17.3%	-7.2%	7.08µM*	0.0%	-1.8%
